Bioassay records deposited in PubChem BioAssay by National Center for Advancing Translational Sciences (NCATS).
HT1080NT lethal: kills 2HG-producing HT-1080-NT fibrosarcoma cells | HT-1080-NT fibrosarcoma viability, CellTiter-Glo ATP luminescence, 48 h | Potency, µM (top dose mostly 46.1 µM), for inactives: top-dose activity, negative = less viability, actives largely listed as cytotoxic | 1.6% of 360,000 active | AID 686970;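 further: NT is the 2HG producing partner of a matched IDH1 knockdown line; potency means the concentration at half of the fitted maximal effect; 0% = DMSO-treated cells and -100% = media-only wells without cells; nearly all actives have a fitted effect of over 55% in size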
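Viability of the 2HG-overproducing fibrosarcoma line after 48 hours of compound exposure at 37 degrees C was determined by luminescence with CellTiter-Glo, and concentration-effect curves were then fitted and categorized.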
IL-1B inflam inh: inflammasome signaling inhibition, IL-1 beta readout; THP-1 LPS/ATP IL-1B secretion, AlphaLISA, 16 h; active compounds read low; activity change, % at 57.5 µM; 4.7% of 360,000 active; in the data active means activity change below about -50%; inconclusive means mostly about -30% to -49%
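Secreted IL-1B measured by AlphaLISA bead assay after 16 h compound exposure of THP-1 cells; compounds (final up to 57.5 uM) added 1 h before LPS (250 ng/mL) and ATP (1.25 mM) stimulation; lower signal means less secretion.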
uPA surface inh: blocks generation of uPA at the cell surface; cell surface uPA generation assay, qHTS; Potency, µM (doses to about 38.3 µM), inactives show at the top dose activity change, negative = inhibition, actives largely listed as inhibitors; 0.31% of 330,000 active; active means well fitted inhibition curve with a large enough effect; inconclusive means small, poorly fitted or top-dose-only effect; inactive means no such curve, though single readings can be large or run the other way; tested in mouse RAW 264.7 cells; further: potency means the concentration at half of the fitted maximal effect; nearly all actives have a fitted effect of over 55% in size
TDP1 cell noCPT: qHTS for Inhibitors of human tyrosyl-DNA phosphodiesterase 1 (TDP1): qHTS in cells in absence of CPT; DT40 Tdp1-/- hTDP1 cells, no CPT, ATP luminescence, 48 h; Potency, µM (titrated, usually from 46.2 µM), without a hit: at the highest dose activity change, negative = growth inhibition, actives largely listed as inhibitors; 15% of 420,000 active; further: potency means the concentration at half of the fitted maximal effect; nearly all actives have a fitted effect of over 55% in size
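Growth kinetics read by CellTiter-Glo luminescence after ≥48 hr at 37 °C. Cells: DT40 Tdp1-/- stably carrying human TDP1, 400 per well, compound exposure in the absence of CPT (DMSO vehicle).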
HT1080 IDH1KD tx: HT-1080 IDH1 knockdown cell toxicity (counter line); HT-1080 IDH1 knockdown viability, ATP luminescence, 48 h; Potency, µM (titrated, usually from 46.1 µM), for inactives: top-dose activity, negative = toxicity, actives largely listed as cytotoxic; 2% of 360,000 active; AID 686971;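 further: potency means the concentration at half of the fitted maximal effect; 0% = DMSO wells and -100% = cell-free medium wells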
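Knockdown cells (IDH1KD HT-1080) received compounds 2 h after plating at 750 cells/well and were kept 48 h at 37 °C in 5% FBS RPMI. A CellTiter-Glo luminescence read gave % activity for curve fitting.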
DT40 TDP1 CPT: growth inhibition of DT40 Tdp1-/-;hTDP1 cells with camptothecin (screen for TDP1 inhibitors). chicken DT40 Tdp1-/-;hTDP1 cells + 20 nM CPT, ATP luminescence, 48 h. AID 686979. 12% of 420,000 active. Potency, µM (top dose mostly 46.2 µM), for inactives: at the highest dose activity change, negative = growth inhibition, hits mostly inhibitors; further: potency means the concentration at half of the fitted maximal effect; nearly all actives have a fitted effect of over 55% in size
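Chicken DT40 Tdp1-/- cells complemented with human TDP1, 400 cells/well, exposed to compounds plus 20 nM camptothecin for at least 48 h at 37 C; viability read as ATP content by CellTiter-Glo luminescence.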
Active calls of the source: *; ? = inconclusive; . = no result given; [ ] = remark or other dose. An excerpt weighted towards active compounds, which were near 19% of everything screened. Unless noted, the call rests on the fitted dose curve; in most records, active means well fitted curve in the direction sought with a large enough effect; inconclusive means small, poorly fitted or top-dose-only effect, or another doubt; inactive means no such curve, though single readings can be large; an effect the other way counts as inactive or inconclusive. Unless noted, on the % scale 0 is the no-effect control and ±100 the full control effect.

SMILES	HT1080NT lethal	IL-1B inflam inh	uPA surface inh	TDP1 cell noCPT	HT1080 IDH1KD tx	DT40 TDP1 CPT
CC(=O)N1N=C2c3ccccc3CCC2C1c1ccc(F)cc1 (configuration not stated)	?	.	-4%	?	21µM*	-27%
Cc1ccc(C(=O)NCCNc2ccc([N+](=O)[O-])cc2C(F)(F)F)cc1	-28%	-6	-10%	18µM*	?	18µM*
C[C@@H](NC(=O)[C@@H]1CCCN1C(=O)[C@@H]1CCCN1C(=O)c1cccc(Cl)c1)c1ccccc1	10%	12	.	-17%	7%	-24%
COc1ccc(N2CCN(C(=O)c3oc4ccccc4c3NC(=O)Cc3cccc(OC)c3)CC2)cc1	4%	-22	-14%	?	-4%	?
COCCn1c(=O)c(-c2cccc(C#N)c2)nc2cnc(N3CCN(C)CC3)nc21	.	.	.	0%	.	-6%
COC(=O)[C@@]1(Cc2ccccc2)[C@H]2C(=O)N(Cc3ccccc3)C(=O)[C@H]2[C@H]2CN=C(SCC(=O)c3ccccc3)N21	8%	-14	?	18µM*	5%	?
CC(C)(C)c1ccc(C(=O)c2c[nH]c(C(=O)NCC3CCCO3)c2)cc1 (configuration not stated)	1%	19	-5%	15µM*	-12%	?
c1ccc2c(c1)nc(N1CCOCC1)c1ccccc12	-18%	1	-5%	-17%	-17%	-27%
Cc1ccc(Cn2c(C)c(C(=O)NCc3ccc4c(c3)OCO4)sc2=O)cc1	-17%	?	.	-29%	0%	?
S=c1[nH]nc(-c2cc(-c3ccccc3)n[nH]2)n1/N=C/c1ccccc1	17%	0	-4%	-12%	1%	?
COc1ccc(Cl)cc1NC(=O)CC1CCCC1	2%	-7	0%	0%	-9%	0%
O=C(NCc1ccccc1)C1CCN(C(=O)c2cnn(-c3ccccc3)c2-n2cccc2)CC1	.	.	.	-19%	.	-30%
COc1ccc(NC(=O)c2c(NCc3sccc3C)sc3c2CCCC3)c(OC)c1	.	.	.	13µM*	.	21µM*
COc1cc2c(cc1NC(=S)NC(=O)/C=C/c1ccc(OC)c(OC)c1)oc1ccccc12	8%	23	-2%	5%	-12%	6%
O=c1c(O)cc(C2Oc3cc(O)cc(O)c3CC2O)cc2c(C3Oc4cc(O)cc(O)c4CC3O)cc(O)c(O)c12 (configuration not stated)	.	.	.	3.3µM*	.	4.6µM*
COc1ccc(C(=O)N/N=C/c2cn[nH]c2-c2ccc(OC)cc2OC)cc1	6%	-3	-7%	?	6%	?
Cc1nn(C)c(C)c1S(=O)(=O)N(CC(=O)N1CCN(c2ccccc2)CC1)c1ccc(C(C)C)cc1	.	.	.	16µM*	.	16µM*
CC1=C(C(=O)Nc2ccccc2)C2(CCCCC2)C(C#N)=C(SCC(N)=O)N1	-1%	15	0%	16µM*	6%	?
COc1cc([N+](=O)[O-])ccc1-c1ccc(/C=C2\C(=O)ON=C2c2ccccc2)o1	-3%	25	6%	9.2µM*	-2%	12µM*
CCOC(=O)CNC(=O)Cn1c(C)cc2ccccc2c1=O	8%	-65*	2%	1%	10%	-29%
CCCCn1c(-c2csc3c2CCCC3)n[nH]c1=S	-3%	-3	.	-17%	-22%	-20%
CCN1CCN(c2cc(C)c3cc(NC(=S)N4CCN(c5ccccc5)CC4)ccc3n2)CC1	-6%	56	-2%	10µM*	-4%	7.3µM*
CCOC(=O)C1=CCC(c2cccc(C)c2)N(S(=O)(=O)c2ccc(C)cc2)C1 (configuration not stated)	?	20	.	16µM*	?	18µM*
CCOC(=O)C(=CNc1ccc2c(c1)c1ccccc1n2CC)C(=O)OCC	-16%	0	4%	8.2µM*	-11%	15µM*
COc1ccccc1-c1nnc(SC(C)C(=O)O)n1-c1ccccc1 (configuration not stated)	6%	34	3%	1%	5%	6%
SMILES	HT1080NT lethal	IL-1B inflam inh	uPA surface inh	TDP1 cell noCPT	HT1080 IDH1KD tx	DT40 TDP1 CPT
CCCn1c(=O)c2c(nc3n2CCN3Cc2ccco2)n(C)c1=O	-4%	2	2%	0%	4%	4%
CC1CCc2c(sc3nnn(CC(=O)Nc4ccccc4Cl)c(=O)c23)C1 (configuration not stated)	.	.	.	16µM*	.	?
COc1ccc(S(=O)(=O)N2CCN(CCCOc3ccc(F)cc3)CC2)cc1OC	0%	-14	-4%	21µM*	-23%	?
CCOC(=O)N1CCC(NC(=O)c2sc(-n3cccc3)nc2C)CC1	-1%	-1	-2%	-17%	-1%	?
COc1ccccc1C(=O)N(Cc1cc2cccc(C)c2nc1N1CCC(O)CC1)C1CC1	.	.	.	16µM*	.	-7%[9.04 µM]
O=C(c1cc2cc(Br)ccc2o1)N1CCCCC1	4%	-19	0%	21µM*	7%	?
Cc1ccc2c(c1)CN(CCNC(=O)c1ccc3nc(C)[nH]c3c1)CC(C)O2 (configuration not stated)	.	.	.	-7%	.	7%[9.04 µM]
O=C(CN(C(=O)c1cccc([N+](=O)[O-])c1)C1CCCCC1)Nc1ccc(Cl)c([N+](=O)[O-])c1	-22%	-21	9%	16µM*	?	?
Cn1cnc([N+](=O)[O-])c1S(=O)(=O)Nc1ccccc1	10µM*	-97*	-14%	15µM*	?	16µM*
CCCNC(=O)C1CCC(Cn2c(=O)c3sccc3n(CC(=O)NCc3cccc(OC)c3OC)c2=O)CC1 (configuration not stated)	.	.	.	4.1µM*	.	?
COc1ccccc1-c1nnc2sc(-c3ccc(N(C)C)cc3)nn12	0.92µM*	-1	-5%	0.082µM*	0.52µM*	0.0073µM*
COc1cc(CN2CCC3(CCC(CNC(=O)c4ccco4)O3)CC2)cc(OC)c1 (configuration not stated)	.	.	.	-22%	.	-1%
Cc1cc(C)nc(Nc2ccccc2Br)n1	4%	15	1%	-29%	4%	-15%
